Measured values reported in PubChem BioAssay (NCI).
This is part of a sample that, as a whole, favours compounds with a hit. Of some 83,000 tested, about 20% had one in any assay.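 Activity criterion: percent growth below 10, measured after cells in 96-well plates were exposed to a single compound concentration for 48 hours.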 The source made the active and inactive calls.

The compounds below were run on BT-549 breast (assay: NCI-60 one-dose screen, 48 h (100 = growth as untreated, 0 = no growth, -100 = all killed)). Conditions: 10 µM unless noted.
Procedure: Growth inhibition of the BT-549 human tumor cell line is measured as a screen for anti-cancer activity. Cells are grown in 96 well plates and exposed to the test compound for 48 hours. Compounds are tested at a single concentration, which is 10^-5 M for most compounds. The reported endpoint is percent growth (GI% or GIPRCNT), where numbers from 0 - 100% represent growth inhibition, and numbers from -100% - 0 represent cell death. For example, a value of 40 represents 60% growth inhibition. A value of 0 means no net growth occurred over the course of the experiment. A value of -40 indicates 40% of cells at the beginning of the experiment died by the end of the experiment. A value of -100 means all cells are dead at the end of the experiment.
NCI-60 Human Tumor Cell Lines Screen was performed using the standard one-dose NCI protocol, which is described in more detail at https://dtp.cancer.gov/discovery_development/nci-60/default.htm.
Compounds with GIPRCNT values below 10 were considered active. Activity score was based on GIPRCNT using the following formula: […]
Score is 0 for GIPRCNT values of 100 or above, 50 for GIPRCNT values of 0, and 100 for GIPRCNT values of -100.

Question: With N=C(N)c1ccc(-c2ccc(-c3ccc(Cl)cc3Cl)s2)cc1 as the compound, how does the growth read?
Answer: 100% (inactive)

Question: CCOCCNC1=C(Cl)C(=O)c2ccccc2C1=O was tested. Which growth did it give?
Answer: 107% (inactive)

Question: Which growth does the source give for CCOC(=O)c1ccc2c(c1)nc(-c1ccccc1)n2C1CCCCC1 here?
Answer: 93% (inactive)

Question: CCCNC(=O)Nc1ccc2cc3ccc(NC(=O)NCCC)cc3nc2c1 was tested. Which growth did it give?
Answer: 82.1% (inactive)

Question: With COc1ccc2[nH]c(C(=O)N3CCN(C(=O)OCc4ccc5c(Cl)cc(Cl)c(O)c5n4)CC3)cc2c1 as the compound, how does the growth read?
Answer: -69.3% (active)

Question: Which growth does the source give for CCOC(=O)c1c2c(n3cccc(F)c13)C(=O)c1ncccc1C2=O here?
Answer: 21.7% (inactive)

Question: How did the growth turn out when CNc1nnc2n(-c3ccccc3)c(=O)c3cnn(-c4ccccc4)c3n12 was run?
Answer: 74% (inactive)

Question: CC(C)c1ccc(Cc2cnc(NC(=O)c3cc(Br)cs3)s2)cc1 was tested. Which growth did it give?
Answer: 42.8% (inactive)

Question: O=S(=O)(NCCNc1nccc(-c2c(-c3ccc(F)c(O)c3)nc3occn23)n1)c1ccc(Cl)cc1 was tested. Which growth did it give?
Answer: 107% (inactive)

Question: Cc1ccc(Nc2cc(N)nc(N)n2)cc1Cl was tested. Which growth did it give?
Answer: 101% (inactive)

Question: CC(=O)N1N=C(c2ccc(Nc3nc(Nc4ccccc4)nc(Nc4ccccc4)n3)cc2)CC1c1ccccc1 (stereo not given) was tested. Which growth did it give?
Answer: 87.2% (inactive)

Question: COc1cc2c(cc1OCCCN1CCN(CCCOc3cc4c(cc3OC)C(=O)N3CCC[C@H]3C=N4)CC1)C=CC(C)(C)O2 was tested. Which growth did it give?
Answer: -100% (active)

Question: How did the growth turn out when COc1ccc(OC)c(Nc2nnc(-c3ccc(O)c(OC)c3)o2)c1 was run?
Answer: 79.4% (inactive)

Question: Which growth does the source give for COc1cc(/C=C/C(=O)c2ccc(F)cc2)ccc1OCCCCOc1ccc(/C=C/C(=O)c2c(C)nc3ccccc3c2C)cc1OC here?
Answer: 154% (inactive)

Question: How did the growth turn out when COC1=CC(c2ccc[nH]2)=N/C1=C\c1[nH]c(C)c(CC(=O)NCc2ccccc2)c1C was run?
Answer: 40.2% (inactive)

Question: How did the growth turn out when Cc1ccc(Nn2c(SCC(=O)Nc3nc(-c4ccccc4)cs3)nc(C)c2C)cc1 was run?
Answer: 63.5% (inactive)

Question: For Nc1n[nH]c2ccc([C@H]3[C@@H]4C5CCC(C5)[C@@H]4c4c(ccc5[nH]ncc45)N3S(=O)(=O)C3CC3)cc12 (stereo not given in full), which growth is on record?
Answer: -2.63% (active)

Question: With COc1ccc(-c2nc3c(ncc4ccc(=O)[nH]c43)s2)cc1 as the compound, how does the growth read?
Answer: 86.4% (inactive)

Question: For Cn1cc(-c2csc(-c3c[nH]c4ccc(Br)cc34)n2)c2ccnc(Cl)c21, which growth is on record?
Answer: 84.1% (inactive)

Question: COC1=CC(c2ccc[nH]2)=N/C1=C\c1[nH]c(C)c(C(=O)OC(C)C)c1C was tested. Which growth did it give?
Answer: -7.21% (active)

Question: Which growth does the source give for Cc1[nH]c(C(=O)Nc2ccc(C(=O)N3CCN(c4cc5c(cc4F)c(=O)c(C(=O)O)cn5C4CC4)CC3)cc2OC(C)C)c(Cl)c1Cl here?
Answer: 75.7% (inactive)

Question: For COc1ccc(C(=O)Nc2cccc(-c3cc(=O)c4c(OC)c(OC)c(OC)cc4o3)c2)cc1, which growth is on record?
Answer: 51.4% (inactive)

Question: COc1cc(OCc2cccc(Br)c2C)cc(OC)c1C=O was tested. Which growth did it give?
Answer: 70.9% (inactive)

Question: With Cc1nc2sc(C(=O)Nc3cccc(Br)c3)c(N)c2cc1C(O)c1ccccc1 (stereo not given) as the compound, how does the growth read?
Answer: 53.7% (inactive)

Question: Which growth does the source give for Nc1n[nH]c2cccc(C#Cc3cccc(NC(=O)c4cc(F)cc(C(F)(F)F)c4)c3)c12 here?
Answer: 79.6% (inactive)

Question: Which growth does the source give for NS(=O)(=O)c1ccccc1NC(=O)Nc1nc2ccccc2s1 here?
Answer: 98.2% (inactive)

Question: Which growth does the source give for N#C/C(=C\c1c(-c2ccccc2)[nH]c2ccccc12)C(N)=O here?
Answer: 95.6% (inactive)

Question: With CCCCn1c(=O)[nH]c(N)c([C@@H]2c3c([nH]c(=O)n(CCCC)c3=O)Oc3ccc4ccccc4c32)c1=O as the compound, how does the growth read?
Answer: 46.9% (inactive)

Question: Which growth does the source give for COc1ccc(-c2noc(C(=O)O)c2-c2cc(OC)c(OC)c(OC)c2)cc1 here?
Answer: 49.6% (inactive)

Question: How did the growth turn out when COC(=O)c1cc(N=C2NC(=O)/C(=C/C=C/c3ccccc3)S2)ccc1O was run?
Answer: 48.5% (inactive)

Question: Cc1cc(=O)n(C(=O)Nc2ccccc2Cl)c2cc(O)ccc12 was tested. Which growth did it give?
Answer: 94.4% (inactive)

Question: How did the growth turn out when C=C(C)[C@@H]1CC[C@]2(C(=O)N3CCOCC3)CC[C@]3(C)[C@H](CC[C@@H]4[C@@]5(C)C/C(=C/c6ccncc6)C(=O)C(C)(C)[C@@H]5CC[C@]43C)[C@@H]12 was run?
Answer: 73.4% (inactive)

Question: With COc1ccc2c(c1)N(CCO)C1=C(C(=O)OC1)C2c1cccc(F)c1 (stereo not given) as the compound, how does the growth read?
Answer: 50% (inactive)

Question: Which growth does the source give for CCC1=C[C@@H]2C[C@]3(C(=O)OC)c4[nH]c5ccccc5c4CC[N@+](CC(=O)Nc4cc5c(cc4OC)N(C)[C@H]4[C@@](O)(C(=O)OC)[C@H](OC(C)=O)[C@]6(CC)C=CCN7CC[C@]54[C@@H]76)(C2)[C@H]13 here?
Answer: 111% (inactive)

Question: For COc1ccc(-c2nc3cc(C(=O)NCc4ccccc4)ccc3n2C2CCCCC2)cc1, which growth is on record?
Answer: 80.9% (inactive)

Question: With CC1CCc2c(C(=O)Nc3ncc(Cc4cccc([N+](=O)[O-])c4)s3)csc2C1 (stereo not given) as the compound, how does the growth read?
Answer: 46.6% (inactive)

Question: For O=C1NC(=O)C(Cc2ccc(OCc3ccc(-c4ccc(Cl)cc4Cl)cc3)cc2)S1 (stereo not given), which growth is on record?
Answer: 37.9% (inactive)

Question: How did the growth turn out when N#Cc1c(-c2ccc(Cl)cc2)nc(NN2C(=O)c3ccccc3C2=O)nc1N1CCOCC1 was run?
Answer: 112% (inactive)

Question: With CC(=O)O[C@H]1CC2CCC3C(CC[C@@]4(C)C3C[C@H]([N+]3(C)CCCCC3)[C@@H]4OC(C)=O)[C@@]2(C)C[C@@H]1N1CCCCC1 (stereo not given in full) as the compound, how does the growth read?
Answer: 108% (inactive)

Question: Which growth does the source give for Cn1cc(-c2csc(-c3c[nH]c4ccccc34)n2)c2cnccc21 here?
Answer: 78.7% (inactive)
